The panel holds about 83,000 compounds, 20% with a hit somewhere; the sample as a whole holds those more often.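 Compound tested at a single concentration for 48 hours in 96-well plates; a percent growth value below 10 was scored as active.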 Values without a mark were called inactive. Calls of active or inactive are those of the source.
What follows are compounds tested on MALME-3M melanoma (assay: NCI-60 one-dose screen, 48 h (100 = growth as untreated, 0 = no growth, -100 = all killed)). Conditions: 10 µM unless noted.
In the case of `Cn1c2ccccc2c2c3c(c4c5cc(Br)ccc5n(C)c4c21)C(=O)N(O)C3=O`, the growth is reported as 42.4%.
For `c1ccc2cc(Cn3cc(CSc4nc5ccccc5s4)nn3)ccc2c1`, the growth was 97.7%.
`COCCn1cc(-c2nc(-c3cc4cccnc4n3C)cs2)c2ccccc21` showed a growth of 70.7%.
With `COc1ccc(C2[C@@H](Cl)C(=O)N2c2cc(OC)c(OC)c(OC)c2)cc1Cl` (stereo not given in full) the growth was 69.1%.
For `N#Cc1nn(-c2cc(=O)[nH]c3ccc(Br)cc23)c(N)c1C#N`, the growth was 89.4%.
Compound `CC1=C2CC/C(C)=C/CC[C@]3(C)O[C@H]3CC/C(C)=C/[C@H]2OC1` has a growth of 112%.
For `CN(C)CCCn1c2c(c3cnccc3c1=O)C(=O)c1ccccc1-2`, the growth was -45.7% (active).
Work on `CN1CCOCCN(C)Cc2ccc3ccc(cc3c2)CN(C)CCOCCN(C)Cc2ccc3ccc(cc3c2)C1` yielded a growth of 68.8%.
With `COc1ccc2c(O)c(/C=C3\N=Nc4ncccc43)oc2c1C[C@@H]1CCNC[C@H]1F` the growth was -31.2% (active).
Compound `COc1cc(/C=C2\C(=O)N(CCCOc3cc(O)c4c(=O)cc(-c5ccccc5)oc4c3)c3ccccc32)cc(OC)c1O` has a growth of 78.5%.
`Cc1ccc(S(=O)(=O)c2nc(-c3ccccc3)oc2SCC(N)=O)cc1` was tested, and the growth was 98.9%.
Compound `C=CN(C(=O)N1CCN(c2cc3c(cc2F)c(=O)c(C(=O)O)cn3C2CC2)CC1)c1nc(-c2ccccc2)cs1` has a growth of 107%.
With `Cc1ccc(NC(=O)c2sc3nc(C)c(C(O)c4ccccc4)cc3c2N)cc1` (stereo not given) the growth was 49.1%.
Work on `Nc1c(Br)cc2c(c1Br)Cc1cc([N+](=O)[O-])ccc1-2` yielded a growth of 67.3%.
In the case of `Cn1cc(-c2nc3c(F)cc4[nH]ncc4c3c3c2CCCC3)c(C(F)(F)F)n1`, the growth is reported as 59.7%.
Compound `CCCCCc1ccc(S(=O)(=O)Nc2ccc3nc(N)oc3c2)cc1` has a growth of 89.8%.
`Nc1ncnc2c1N=C(c1ccc(F)cc1)CC(c1cccc(Nc3ccnc4cc(Cl)ccc34)c1)N2` (stereo not given) gave a growth of 91.1%.
In the case of `CCOC(=O)c1[nH]cc2c1CCc1sc(Nc3ccccn3)nc1-2`, the growth is reported as 108%.
With `C=C(C)[C@@H]1CC[C@]2(CO)CC[C@]3(C)[C@H](CC[C@@H]4[C@@](C)(CCCN)[C@H](C(=C)C)CC[C@]43C)[C@@H]12` the growth was -94.7% (active).
For `CCN1C(=O)N(c2ccccc2)C2NC(=S)N(/N=C/C=C/c3ccccc3OC)C21` (stereo not given), the growth was 40.9%.
`CN1c2ccccc2S(=O)(=O)n2c(SCC(=O)Nc3nc4ccc(F)cc4s3)nnc21` was tested, and the growth was 98.8%.
`Clc1ccc(Nc2nnc(CNc3ccccc3)c3ccccc23)cc1` was tested, and the growth was -13.8% (active).
In the case of `N#C/C(=C\c1ccc(-c2cccc(Cl)c2)o1)C(=O)Nc1ncc(Cc2ccc(Cl)cc2)s1`, the growth is reported as 42.7%.
Work on `CN(C)CCC(CCN(C)C)(C(=O)O)c1ccccc1` yielded a growth of 97.5%.
`CC1(C)CC[C@]23CC[C@]4(C)[C@H](CC[C@@H]5[C@@]6(C)C/C(=C/O)C(=O)C(C)(C)[C@@H]6CC[C@]54C)[C@H]2[C@H]1OC3` showed a growth of 104%.
With `CN(C)C1CN(C(=O)c2cc(-c3ccc4ncnc(N5CCc6cc(F)c(Cl)cc65)c4c3)cnc2N)C1` the growth was -21.2% (active).
In the case of `Cc1[nH]n(-c2cccc(Cl)c2)c(=O)c1/C=C1\C=c2ccccc2=CC1=O`, the growth is reported as 59%.
Compound `COCCn1cc(-c2csc(-c3c[nH]c4ccccc34)n2)c2cccnc21` has a growth of 52.3%.
With `COC(=O)c1c2c(c[n+]([O-])c1C)C(=O)C=C(NCc1ccccc1)C2=O` the growth was -100% (active).
`ClC(Cl)c1nc(-c2ccccc2)n2nc(-c3ccccc3)cc2n1` gave a growth of 55.9%.
With `CN(C)c1ccc([C@@H](C(=O)Nc2cccc([N+](=O)[O-])c2)N(C(=O)c2cc3ccccc3[nH]2)c2cccc([N+](=O)[O-])c2)cc1` the growth was 96.5%.
Compound `CC(C)(Sc1cc(C(C)(C)C)c(O)c(C(C)(C)C)c1)Sc1cc(C(C)(C)C)c(OC(=O)CCC(=O)O)c(C(C)(C)C)c1` has a growth of 65.8%.
`COc1cc(C=C2C(=O)NC(=S)NC2=O)cc(CN2CCCC2)c1O` gave a growth of 108%.
`Cc1cc(C)c2c(c1)N(C)c1ncnc(-n3c(C)nc4cc(C)ccc43)c1CC2C` (stereo not given) was tested, and the growth was 45.4%.
Work on `Brc1ccc(Nc2nc(Nc3cnc4ccccc4c3)c3[nH]cnc3n2)cc1` yielded a growth of 105%.
For `COc1cc(C[C@H]2COc3cc(O)cc(O)c3C2=O)ccc1O`, the growth was 62%.
With `CC(=O)c1c(Nc2cccc(F)c2)[nH]c2c(Cl)cc(Cl)c(Cl)c2c1=O` the growth was -18.6% (active).
`COC12C=C/C(=C(/C(=O)OCc3csc(SC)n3)C(=O)CCCCCCCCC3(OC)C=C/C(=C(/C(=O)OCc4cnc(SC)s4)C(=O)CCCCCCCC1)O3)O2` (stereo not given) was tested, and the growth was -1.67% (active).
In the case of `COC12C=C/C(=C(/C(=O)OCCSc3ccnn3C)C(=O)CCCCCCCCC3(OC)C=C/C(=C(/C(=O)OCCSc4ccnn4C)C(=O)CCCCCCCC1)O3)O2`, the growth is reported as -32.2% (active).
Work on `O=C(/C=C/C12c3ccccc3C(c3ccccc31)C1C(=O)NC(=O)C12)c1ccco1` (stereo not given) yielded a growth of 49.3%.
